“And” between values parts separate entries of the source, which are not always exact repeats. Identical values can stand only once. Out of some 5,500 compounds screened, about 2,000 (36%) were called active. Inconclusive results (about 18%) are left out. No stated cut-off is given here; in the data, active means normalized growth mostly below about 0.91 (no sharp cut-off); inconclusive means no clear call, values can overlap the other calls; inactive means mostly above about 0.92. This is one part of the list.
Assay: chemical genetic growth profiling, strain panel (AID 1159580);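 further: tested at 20 µM; growth read once vehicle control cultures reached saturation at 30 °C; 1 = growth at the plate median or of vehicle wells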
Details: S. cerevisiae deletion strains, growth OD

Measured: normalized growth

COP(N)(=O)SC (configuration not stated)
inactive: locus YAL013W, strain DEP1, stronger effect = lower value 1 | locus YAL021C, strain ccr4, stronger effect = lower value 0.981 | locus YAL026C, strain drs2, stronger effect = lower value 1.01 | locus YAL030W, strain snc1, stronger effect = lower value 1 | locus YBL061C, strain skt5, stronger effect = lower value 1.01 | locus YBR009C, strain hhf1, stronger effect = lower value 1.02 | locus YBR021W, strain FUR4, stronger effect = lower value 1.01 | locus YBR023C, strain chs3, stronger effect = lower value 1.01 | locus YBR171W, strain sec66, stronger effect = lower value 1 | locus YBR229C, strain ROT2, stronger effect = lower value 0.978 | locus YBR231C, strain swc5, stronger effect = lower value 1.01 | locus YBR279W, strain paf1, stronger effect = lower value 1.01 | locus YCL011C, strain gbp2, stronger effect = lower value 1 | locus YCL016C, strain dcc1, stronger effect = lower value 1 | locus YCL029C, strain bik1, stronger effect = lower value 1.01 | locus YCL061C, strain MRC1, stronger effect = lower value 0.997 | locus YCL069W, strain vba3, stronger effect = lower value 1 | locus YCR088W, strain abp1, stronger effect = lower value 1 | locus YDL005C, strain med2, stronger effect = lower value 1 | locus YDL035C, strain GPR1, stronger effect = lower value 1.01 | locus YDL040C, strain nat1, stronger effect = lower value 1.01 | locus YDL074C, strain BRE1, stronger effect = lower value 0.993 | locus YDL101C, strain DUN1, stronger effect = lower value 0.978 | locus YDL134C, strain PPH21, stronger effect = lower value 1.01 | locus YDL185W, strain tfp1, stronger effect = lower value 1.01 | locus YDL192W, strain arf1, stronger effect = lower value 1.01 | locus YDR001C, strain nth1, stronger effect = lower value 0.994 | locus YDR069C, strain doa4, stronger effect = lower value 1.01 | locus YDR101C, strain arx1, stronger effect = lower value 1 | locus YDR137W, strain rgp1, stronger effect = lower value 1.01 | locus YDR150W, strain NUM1, stronger effect = lower value 0.987 | locus YDR159W, strain sac3, stronger effect = lower value 1.02 | locus YDR162C, strain NBP2, stronger effect = lower value 0.993 | locus YDR195W, strain ref2 0.999 | locus YDR297W, strain sur2, stronger effect = lower value 1 | locus YDR318W, strain mcm21, stronger effect = lower value 1.01 | locus YDR334W, strain swr1, stronger effect = lower value 1 | locus YDR335W, strain msn5, stronger effect = lower value 0.998 | locus YDR388W, stronger effect = lower value 1.01 | locus YDR392W, strain spt3, stronger effect = lower value 1.01 | locus YDR502C, strain sam2, stronger effect = lower value 1.01 | locus YEL003W, strain gim4, stronger effect = lower value 1 | locus YEL037C, strain rad23, stronger effect = lower value 0.998 | locus YEL061C, strain CIN8 (second series), stronger effect = lower value 1.01 | locus YEL061C, strain CIN8, stronger effect = lower value 1 | locus YER015W, strain faa2, stronger effect = lower value 1.01 | locus YER016W, strain bim1, stronger effect = lower value 1.01 | locus YER110C, stronger effect = lower value 1.01 | locus YER111C, strain swi4, stronger effect = lower value 1.01 | locus YER155C, strain BEM2 (second series), stronger effect = lower value 1.02 | locus YER155C, strain BEM2, stronger effect = lower value 0.98 | locus YER167W, strain BCK2, stronger effect = lower value 1 | locus YFR010W, strain ubp6, stronger effect = lower value 0.994 | locus YGL078C, strain dbp3, stronger effect = lower value 1.01 | locus YGL086W, strain mad1, stronger effect = lower value 1.01 | locus YGL167C, strain pmr1, stronger effect = lower value 1.01 | locus YGL173C, strain kem1, stronger effect = lower value 1.02 | locus YGL227W, strain vid30, stronger effect = lower value 1.01 | locus YGL240W, strain doc1, stronger effect = lower value 1.02 | locus YGL248W, strain PDE1, stronger effect = lower value 1.01 | locus YGL253W, strain hxk2, stronger effect = lower value 0.997 | locus YGR078C, strain PAC10, stronger effect = lower value 0.997 | locus YGR135W, strain pre9, stronger effect = lower value 0.999 | locus YGR229C, strain SMI1, stronger effect = lower value 1 | locus YGR252W, strain gcn5, stronger effect = lower value 1.02 | locus YHR013C, strain ard1, stronger effect = lower value 0.994 | locus YHR027C, strain rpn1, stronger effect = lower value 1 | locus YHR030C, strain SLT2, stronger effect = lower value 0.986 and 1.05 | locus YHR079C, strain IRE1 (second series), stronger effect = lower value 1.02 | locus YHR079C, strain IRE1, stronger effect = lower value 1.07 | locus YHR094C, strain hxt1, stronger effect = lower value 1.01 | locus YHR129C, strain ARP1, stronger effect = lower value 0.998 | locus YHR142W, strain chs7, stronger effect = lower value 0.982 | locus YHR200W, strain rpn10, stronger effect = lower value 1.01 | locus YIL066C, strain RNR3, stronger effect = lower value 1.03 | locus YIL073C, strain SPO22, stronger effect = lower value 1.06 | locus YIL125W, strain kgd1, stronger effect = lower value 1 | locus YIR030C, strain dcg1, stronger effect = lower value 1.01 | locus YJL092W, strain hpr5, stronger effect = lower value 0.998 | locus YJL095W, strain BCK1 (second series), stronger effect = lower value 1.01 | locus YJL095W, strain BCK1, stronger effect = lower value 0.99 and 1.03 | locus YJL115W, strain asf1, stronger effect = lower value 1 | locus YJL129C, strain trk1, stronger effect = lower value 0.993 | locus YJL134W, strain LCB3, stronger effect = lower value 1 | locus YJL154C, strain vps35, stronger effect = lower value 0.998 | locus YJL164C, strain tpk1, stronger effect = lower value 1 | locus YJL166W, strain qcr8, stronger effect = lower value 1.01 | locus YJL168C, strain set2, stronger effect = lower value 1.01 | locus YJL187C, strain SWE1 (second series), stronger effect = lower value 1.01 | locus YJL187C, strain SWE1, stronger effect = lower value 1.01 | locus YJR043C, strain POL32, stronger effect = lower value 1.02 | locus YJR066W, strain TOR1, stronger effect = lower value 0.985
